PfHsp90 yeast 2 – reduces growth (ATP signal) of yeast expressing P. falciparum Hsp90; S. cerevisiae expressing PfHsp90, BacTiter-Glo ATP, 48 h; yeast lacking PDR1 and PDR3 efflux regulators; inhibition, % at 9.4 µM; hit rate 0.32% among 310,000; AID 504621;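 active means every replicate shows inhibition above about 80%, whatever the replicate mean, limit read from the data; inconclusive means mean inhibition reaches the set limit but some replicate falls short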;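 further: 0% = DMSO neutral controls and 100% = 20 µM radicicol positive controls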
Calb FLC – affects C. albicans growth with fluconazole; hit rate 0.57% among 300,000; C. albicans CaCi-2 (fluconazole-resistant clinical isolate) + fluconazole, Alamar Blue growth, 48 h; growth inhibition, % (test concentration not listed);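 active means growth inhibition above about 58% in most replicates, limit read from the data, passing the limit was not always enough; inconclusive means exactly half the replicates above a set limit; inactive means most replicates below a set limit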;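 further: all wells also contain fluconazole at 8 µg/ml as a sub-toxic cotreatment; 0% = median of DMSO wells and 100% = median of geldanamycin control wells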
Shn3 3UTR inh – reduces Shn3 3'UTR luciferase signal in osteoblasts; Clone20 osteoblast Shn3 3'UTR firefly luciferase, 24 h; inhibition, % at 12.5 µM; hit rate 0.52% among 360,000; AID 588674;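 active means mean inhibition of at least 75% with every replicate also reaching 75%; inconclusive means mean inhibition at least 75% but some replicate below; inactive means mean inhibition below 75%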;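 further: 0% = median of neutral control wells and 100% = pilot-screen positive control compound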
CSC inhib – cancer stem cell inhibition | cancer stem cell-like cells viability, luminescence | inhibition, % at 7.5 µM | hit rate 1.1% among 300,000 | AID 2717; in the data active means inhibition above about 75%; inconclusive means no clear call, values can overlap the other calls; tested in HMLE shEcad cells
Beta cell apopt – blocks beta cell apoptosis. hit rate 0.8% among 300,000. AID 435005. INS-1E cytokine-induced death, ATP luminescence, 48 h; percent of positive-control rescue, neutral wells zero. protection from apoptosis, % (no concentration beside the values);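 active means Every replicate reaches about 75%, or at least half do and their mean reaches it too, limit read from the data; inconclusive means At least half of replicates reach the limit but their mean does not; inactive means Under half of replicates reach the limit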;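 further: 0% = cytokine-treated negative control wells and 100% = positive control rescue; higher means more ATP so stronger rescue from cytokine killing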
The depositor's hits bear a star; ? = inconclusive; nt = no result given. Sampled rows, rich in hits. Any-hit rate of the full collection: about 2.2%.

SMILES	PfHsp90 yeast 2	Calb FLC	Shn3 3UTR inh	CSC inhib	Beta cell apopt
O=S(=O)(c1ccc(Br)cc1Cl)N1CCN(CCO)CC1	-28	-5	-15	-2	-1
COc1ccc(/C=C/c2nc3ccccc3n2C)cc1	22	1	73	88*	106*
Cc1ccc(C)c(NC(=O)COC(=O)CCC(=O)c2cccs2)c1	8	-4	-7	-10	-3
c1ccc(N(c2ccccc2)c2nc(N3CCCC3)nc(-n3ccnc3)n2)cc1	-18	3	31	101*	24
CCCSc1nsc(NC(=O)Nc2ccc(F)cc2F)n1	5	2	-8	95*	106*
O=C(COC(=O)COc1ccc(Cl)cc1)NC1CCCC1	8	nt	-20	7	5
O=C(c1cc(COc2ccc3ncccc3c2)on1)N1CCC(O)CC1	-5	-2	48	-7	nt
CCn1c(=O)c([N+](=O)[O-])c(N2CCN(Cc3ccc4c(c3)OCO4)CC2)c2ccccc21	nt	-12	15	-4	129*
O=C1c2nccnc2C(=O)N1c1ccc(F)cc1	-16	6	-10	-3	0
Cc1ccc(S(=O)(=O)Nc2ccc3cn[nH]c3c2)c(C)c1	-4	nt	16	nt	1
CC(=O)NC(C)c1cc(Cl)c2ccccc2c1O (configuration not stated)	-4	nt	-16	13	1
COc1cc(/C=C(\NC(=O)c2ccccc2)C(=O)N2CC3CC(C2)c2cccc(=O)n2C3)cc(OC)c1OC (configuration not stated)	18	4	nt	-14	-1
Cc1c(-c2ccccc2)c(-c2ccc(OCCN(C)C)cc2)n2ccccc12	-14	nt	-4	nt	nt
Cc1cc(CN2CCOCC2)c(O)c(C2(C)CCCCC2)c1	22	2	87*	67	10
Cc1cc(C(=O)CCl)c(C)n1CCc1ccc(Cl)cc1	-11	-32	41	116*	28
CC1CC(C)(C)Nc2ccc(N=O)cc21 (configuration not stated)	-76	14	93*	nt	nt
CN(CC(=O)Nc1ccc(F)c(F)c1F)C(=O)C1CCCC1	-3	nt	-20	nt	nt
N#Cc1c(-c2ccccc2)nc(SCc2ccc(Cl)cc2)[nH]c1=O	-9	29	-4	104*	-11
CCc1nnc(NC(=O)c2ccc(S(=O)(=O)N3CCc4ccccc4C3)cc2)s1	-13	-3	-18	4	-3
O=S(=O)(NC1CCCC1)c1ccc(F)cc1F	nt	nt	-3	nt	nt
O=C1NC(=S)S/C1=C\C=C\c1ccc([N+](=O)[O-])o1	106*	nt	79	nt	nt
Cc1[nH]n(-c2ccccc2)c(=O)c1/C=N/NC(=O)c1ccc(O)cc1O	-27	-16	-5	nt	nt
Cc1cc(C(=O)NNc2ccc(F)cc2)no1	9	-8	18	96*	-3
COCCNC(=O)C1(C)CCCN(C(=O)c2cc(OC)c(OC)c(OC)c2)C1 (configuration not stated)	nt	nt	1	nt	nt
COc1cccc(CN2CCC2(C)C(=O)Nc2ccc3c(c2)OCO3)c1F (configuration not stated)	nt	nt	2	nt	nt
SMILES	PfHsp90 yeast 2	Calb FLC	Shn3 3UTR inh	CSC inhib	Beta cell apopt
Cc1cccc(C(=O)CC(=O)c2cc(Cl)ccc2O)c1	19	98*	32	32	44
COc1ccccc1NCC(=O)N/N=C/c1c(O)ccc2ccccc12	7	-3	54	6	77*
COc1ccc(C=C2C=C(C(C)(C)C)C(=O)C(C(C)(C)C)=C2)cc1OC	6	-5	93*	?	-4
C(=N\Nc1nc2ccccc2s1)/c1ccccn1	nt	-3	nt	94*	nt
CCc1ccc(C(=O)NNc2ccc(S(N)(=O)=O)cc2)cc1	5	8	-10	-1	1
O=C(O)c1cccc(N/N=C/c2cn(-c3ccccc3)nc2-c2cccs2)c1	-23	21	-70	6	-8
CC1(C(=O)Nc2nc3ccccc3s2)CC1(Br)Br (configuration not stated)	-10	-10	-1	-4	9
FC(F)Sc1ccc(N=C2NN=C(c3ccc4c(c3)OCCO4)CS2)cc1	-61	3	20	20	101*
COc1ccc(NC(=O)CCOc2cc(C)ccc2C)cc1S(=O)(=O)N1CCCCC1	13	nt	93*	-13	0
COc1ccc(-c2nc(CN3CCN(c4cc(C)nc(C)c4)CC3)c(C)o2)c2ccccc12	10	84*	13	-12	21
Cc1cc(C)c2sc(N(CCCN(C)C)C(=O)c3ccc(S(=O)(=O)N4CCc5ccccc5C4)cc3)nc2c1	-17	-1	-28	14	nt
CCN(CC)S(=O)(=O)c1ccc(NC(=O)Nc2cccc(C(F)(F)F)c2)cc1	10	-1	96*	83*	98*
Cc1cc2occ(CC(=O)N(C)CC(=O)Nc3ccc(F)cc3)c2cc1C	nt	-7	1	-11	-6
C[C@H]1CN([C@@H](C)CO)C(=O)Cc2cc(NC(=O)CCC(F)(F)F)ccc2O[C@H]1CN(C)Cc1ccc(-c2ccccc2)cc1	16	nt	-4	123*	14
O=C(NC(=S)Nn1cnc2c(cnn2-c2ccccc2)c1=O)c1ccc(Cl)cc1	4	101*	-20	6	0
O=C(CCCCCCCCCCC(=O)NCc1cccnc1)NCc1cccnc1	-28	5	45	72	112*
COc1cc(F)cc(-c2ccc3c(c2)c(-c2cccs2)c(-c2cc(OC)cc(OC)c2)n3C)c1	-9	nt	8	?	1
Cc1ccc(S(=O)(=O)N2CCN(C(=O)C3CCN(c4ncnc5sc(C)c(C)c45)CC3)CC2)c(C)c1	-1	nt	92*	nt	nt
C/C(=N\NC(=O)c1nnn(-c2nonc2N)c1CN1CCC(C)CC1)c1ccc(Br)cc1	nt	nt	6	nt	nt
COc1ccc(OC)c(NC(=O)CSc2nnc3ccc(-c4ccccn4)nn23)c1	-14	1	14	-6	-1
Cc1cccc(CN2C(=O)[C@@H]3Cc4c([nH]c5ccccc45)C(C)(C)N3C2=O)c1	-5	21	-21	76*	nt
CCN(CC)c1nc(-c2ccccn2)nc(-c2ccccc2)c1C#N	-73	103*	65	-15	nt
COc1cccc(-c2sc3ccc(OC)cc3c2-c2cc(F)cc(OC)c2)c1	-13	nt	2	25	-4
CCn1c(=N)n(CC(=O)c2ccc(Br)s2)c2ccccc21	0	-1	nt	11	-3
CCOc1cc(CNCCO)cc(Br)c1OCc1ccc(Cl)cc1	16	-43	-13	85*	36
CN(C)c1nc(-c2ccccc2)nc(-c2ccc(Cl)cc2)c1C#N	-3	-10	-7	0	6
CC(=O)Nc1ccc(NC(=O)COc2ccc(-c3ccc(C#N)cc3)cc2)cc1	-2	nt	2	-8	3
Cc1ccc2nc(SCC(=O)Nc3cccc(S(=O)(=O)NC4=NCCCCC4)c3)[nH]c2c1	3	9	14	2	-3
COc1ccc(/C=N/Nc2cc(C)nc3ccc(Br)cc23)cc1	13	48	93*	107*	100*

Screens from PubChem.
